This is a sample that favours compounds with a hit; in the whole collection about 6.5% have one here.
Vaccinia Venus: vaccinia inhibition (Venus reporter) | 330,000 tested, 0.46% active | Potency, µM (highest dose often 36.5 µM), inactives show at the highest dose activity change, negative = inhibition, most hits filed as inhibitors | Vaccinia virus Venus reporter expression, fluorescence | AID 720580; calls by dose curve; tested in A549 cells; note: potency is the fitted concentration of half-maximal effect; nearly all actives have a fitted effect of over 30% in size
HCMV inh: inhibitors of human cytomegalovirus; HFF cells, HCMV-luciferase reporter, 72 h; hits give low values; activity change, negative = inhibition, % at 57.5 µM; 410,000 tested, 4.5% active; AID 1259415; in the data active = activity change below about -60%; inconclusive = no clear call, values can overlap the other calls; inactive = above about -39%
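Screen run at 2 compound doses on HFFs infected with reporter HCMV, MOI 1 PFU/cell. Luciferase activity from cell lysates at 72 h post infection gave inhibition relative to buffer-only and Salinomycin wells.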
Lassa entry inh: inhibitors of Lassa virus binding or cell entry | Lassa virus pseudotype entry inhibition, cell reporter | Potency, µM (titrated, usually from 37.9 µM), inactives show at the top dose activity change, negative = inhibition, most hits filed as inhibitors | 300,000 tested, 1.2% active | AID 540256; calls by dose curve; tested in HEK293 cells; note: potency is the fitted concentration of half-maximal effect; nearly all actives have a fitted effect of over 50% in size
Vaccinia mCherry: inhibitors of vaccinia virus infection (mCherry reporter signal); Potency, µM (top dose mostly 36.5 µM), for the others: top-dose activity change, negative = inhibition, usual class: inhibitors; 310,000 tested, 0.63% active; Vaccinia virus mCherry reporter infection, fluorescence; calls by dose curve; tested in A549 cells; note: potency is the fitted concentration of half-maximal effect; nearly all actives have a fitted effect of over 35% in size
FMDV antiviral: foot and mouth disease virus antiviral activity | FMDV antiviral cell-based qHTS | Potency, µM (top dose mostly 57.9 µM), for the others: at the top dose activity change, negative = inhibition, hits mostly inhibitors | 410,000 tested, 1.2% active | AID 1159524; calls by dose curve; tested in HEK293T cells; note: read-out not given here; potency is the fitted concentration of half-maximal effect; nearly all actives have a fitted effect of over 45% in size
Marburg entry inh: blocks Marburg virus binding to or entry into cells; Marburg virus pseudotyped entry inhibition, cell reporter; Potency, µM (doses to about 37.8 µM), for inactives: at the highest dose activity change, negative = inhibition, hits mostly inhibitors; 300,000 tested, 1.8% active; calls by dose curve; tested in HEK293 cells; note: potency is the fitted concentration of half-maximal effect
* marks the source's active call; other numbers are inactive results; [ ] = another dose, or the depositor's remark. % is set by controls: 0 for no effect and ±100 for the full control effect.

What do the screens show for `CCCCNc1cc(C)nc(NCc2ccccc2)n1`?
Vaccinia Venus: inconclusive; Lassa entry inh: 11µM*; Vaccinia mCherry: -19%[1.46 µM]; FMDV antiviral: inconclusive; Marburg entry inh: 11µM*

Results for Cc1cc(C(=O)Nc2ccc(Nc3ccccc3)cc2)ccc1[N+](=O)[O-] ?
Vaccinia Venus: inconclusive; HCMV inh: -21; Lassa entry inh: 2%; Vaccinia mCherry: inactive; FMDV antiviral: -23%; Marburg entry inh: 0%

How did COc1ccc([C@H]2SCC(=O)Nc3c2c(=O)[nH]n3C2CCCCC2)cc1 do in these assays?
Marburg entry inh: 0%

How did O=C(Cc1ccc(F)cc1)N/N=C/c1ccccn1 do in these assays?
HCMV inh: -21; Lassa entry inh: -1%; FMDV antiviral: 13%; Marburg entry inh: -3%

Results for CSc1ncccc1C(=O)N1CCN(S(=O)(=O)c2ccc3ccccc3c2)CC1 ?
HCMV inh: -83*; FMDV antiviral: 0%

How did COc1ccc(-c2cnc3c(NC=O)cc(-c4cccc(NS(C)(=O)=O)c4)cn23)cc1OC do in these assays?
Vaccinia Venus: 8.9µM*; HCMV inh: 125; Vaccinia mCherry: 6.3µM*; FMDV antiviral: -22%

How did Cc1nc(N2CCN(C(=O)c3cccs3)CC2)c2c3c(sc2n1)CCCC3 do in these assays?
Vaccinia Venus: inconclusive; HCMV inh: -21; Lassa entry inh: inconclusive; Vaccinia mCherry: inconclusive; FMDV antiviral: 25µM*; Marburg entry inh: -3%[46.1 µM]

Results for COc1ccc(-c2cc(-c3cc(C)ccc3O)[nH]n2)cc1 ?
Vaccinia Venus: inconclusive; HCMV inh: -35; Lassa entry inh: inconclusive; Vaccinia mCherry: 8.9µM*; FMDV antiviral: 14%; Marburg entry inh: inconclusive

How did COC(=O)C[C@H](NC(=O)[C@H](C)NC(=O)[C@@H](NC(=O)OCc1ccccc1)C(C)C)C(=O)CF do in these assays?
Vaccinia Venus: -17%; Vaccinia mCherry: inactive; FMDV antiviral: -11%

How did COc1cccc(N2CCN(C(=O)c3cnn(-c4ccc(C)cc4C)c3C3CCN(C(=O)OC(C)(C)C)CC3)CC2)c1 do in these assays?
Vaccinia Venus: -18%; HCMV inh: 22; Lassa entry inh: 1.1µM*; Vaccinia mCherry: -27%; FMDV antiviral: inconclusive

What do the screens show for `CCCCNC(=O)C1CCCN(S(=O)(=O)CCC)C1` (centres undefined)?
Vaccinia Venus: -5%; HCMV inh: 48; Lassa entry inh: inconclusive; Vaccinia mCherry: -5%; FMDV antiviral: 1%

Results for O=C(Cc1cccs1)N1CCCC(c2nc3c(nnn3Cc3cccc(Cl)c3)c(=O)[nH]2)C1 (centres undefined) ?
HCMV inh: 23; Lassa entry inh: inconclusive; FMDV antiviral: inconclusive; Marburg entry inh: 6%

Results for CC(=O)c1ccc(NC(=O)c2ccc3c(c2)N(Cc2cccc(Cl)c2)C(=O)c2ccccc2S3(=O)=O)cc1 ?
Vaccinia Venus: -3%; HCMV inh: 24; Lassa entry inh: 6%[46.1 µM]; Vaccinia mCherry: -13%; FMDV antiviral: 12%; Marburg entry inh: inconclusive

How did COc1ccc(-n2cnc3c(sc4nc(N5CCOCC5)c5c(c43)CCCC5)c2=O)cc1 do in these assays?
Vaccinia Venus: 2%; HCMV inh: 58; Lassa entry inh: inconclusive; Vaccinia mCherry: inactive; FMDV antiviral: inconclusive; Marburg entry inh: -25%

Results for Cc1ccccc1CNc1ncnc2c1ncn2[C@@H]1O[C@@H](CO)[C@H](O)[C@@H]1O ?
Marburg entry inh: 18%

What do the screens show for `COc1ccc2cc3c(N)nn(C(=O)Cc4ccc(Cl)cc4)c3nc2c1`?
Vaccinia Venus: -13%; HCMV inh: -67*; Vaccinia mCherry: inconclusive; FMDV antiviral: -3%

How did Cc1ccc(C)c(C(=O)COc2ccccc2[N+](=O)[O-])c1 do in these assays?
Vaccinia Venus: -7%; HCMV inh: -7; Lassa entry inh: -1%; Vaccinia mCherry: 0%; FMDV antiviral: 6%; Marburg entry inh: 12%
